# Several values for one entry are separate records, joined by “and”; a condition that tells them apart may be missing. Equal entries are not always repeated. Results filed as inconclusive are left out. Entries that show only a call come without a potency. Where a structure was tested more than once in an assay, its records may differ in their call. Activity calls are given as the source filed them. Calls come from the whole dose curve; as a rule, active = well fitted inhibition curve with a large enough effect; inconclusive = small, poorly fitted or top-dose-only effect; inactive = flat fitted curve, though single readings scatter.
# Test: Primary qHTS for inhibitors of nuclear receptor binding SET domain protein 2 (NSD2) in an isogenic RCH-ACV NSD2 p.E1099K mutant (9B) (AID 1645876); note: nearly all actives have a fitted effect of over 70% in size
# Conditions: RCH-ACV (leukaemia line) NSD2 E1099K (9B) viability, CellTiter-Glo, 72 h; series mostly up to 44.9 µM
# Potency is the fitted concentration of half-maximal effect.
row,SMILES,Potency
1,CCOC(=O)[C@H](CCc1ccccc1)N[C@H]1CCc2ccccc2N(CC(=O)O)C1=O,inactive
2,O=C(O)c1cc(=O)[nH]c(=O)[nH]1,inactive
3,CC(C)C[C@H](NC(=O)[C@H](CCc1ccccc1)NC(=O)CN1CCOCC1)C(=O)N[C@@H](Cc1ccccc1)C(=O)N[C@@H](CC(C)C)C(=O)[C@@]1(C)CO1,7.5 nM (active) and 10.5 nM (active)
4,O=S(=O)(c1cccc2cnccc12)N1CCCNCC1,inactive
5,CC[C@H](NC(C)C)[C@H](O)c1ccc(O)c2[nH]c(=O)ccc12,inactive
6,COc1cc2ncnc(Nc3cccc(Cl)c3)c2cc1OC,11.5 µM (active)
7,CC1(C)[C@H](C(=O)O)N2C(=O)C[C@H]2S1(=O)=O,inactive
8,CN(C)CCc1c[nH]c2ccc(CS(=O)(=O)N3CCCC3)cc12,inactive
9,COC(=O)Nc1nc2ccc(Sc3ccccc3)cc2[nH]1,266 nM (active) and 417 nM (active)
10,C[C@@H](NCCCc1cccc(C(F)(F)F)c1)c1cccc2ccccc12,13.3 µM (active) and 18.6 µM (active)
11,Cc1ccc(S(=O)(=O)N[C@@H](Cc2ccccc2)C(=O)CCl)cc1,13.2 µM (active)
12,OCc1ccc(-c2nn(Cc3ccccc3)c3ccccc23)o1,3.72 µM (active)
13,CCCOc1ccc(C(=O)OCCN(CC)CC)cc1N,inactive
14,COc1cccc(N(C)C(=S)Oc2ccc3c(c2)CCCC3)n1,inactive
15,Cc1cccc(N(C)C(=S)Oc2ccc3ccccc3c2)c1,inactive
16,O=C(O)C1CCCN(CCC=C(c2ccccc2)c2ccccc2)C1 (stereo unspecified),inactive
17,CCOCC(O)COc1ccc(NC(=O)CC[S+](C)C)cc1 (stereo unspecified),inactive
18,COc1ccc(-c2ccc3cc(C(=O)O)ccc3c2)cc1C12CC3CC(CC(C3)C1)C2,inactive

row,SMILES,Potency
1,C[C@@H]1CN(c2c(F)c(N)c3c(=O)c(C(=O)O)cn(C4CC4)c3c2F)C[C@H](C)N1,inactive
2,CC1=CC(=O)c2ccccc2C1=O,31.6 µM (active) and inactive
3,C[C@@H]1C[C@H]2[C@@H]3CCC4=CC(=O)C=C[C@]4(C)[C@@]3(Cl)[C@@H](O)C[C@]2(C)[C@@]1(OC(=O)c1ccco1)C(=O)CCl,23.7 µM (active)
4,CCN(CC)CCn1c(=O)c(Cc2ccc(OC)cc2)nc2ccccc21,inactive
5,CN(Cc1cc(Br)cc(Br)c1N)C1CCCCC1,inactive
6,CC(C)(C#N)c1cc(Cn2cncn2)cc(C(C)(C)C#N)c1,inactive
7,N[C@@H](Cc1ccc(O)c(O)c1)C(=O)O,inactive
8,CC(=O)CC(c1ccccc1)c1c(O)c2ccccc2oc1=O (stereo unspecified),inactive
9,C[C@]12C=CC(=O)C=C1CC[C@@H]1[C@@H]2C(=O)C[C@@]2(C)[C@H]1CC[C@]2(O)C(=O)CO,inactive
10,Cn1nnc2c(C(N)=O)ncn2c1=O,inactive
11,OC(Cn1cncn1)(Cn1cncn1)c1ccc(F)cc1F,inactive
12,CCOC(=O)[C@H](CCc1ccccc1)N[C@H]1CS[C@H](c2cccs2)CN(CC(=O)O)C1=O,inactive
13,CN(CCOc1ccc(CC2SC(=O)NC2=O)cc1)c1ccccn1 (stereo unspecified),inactive
14,CN(C)CCc1c[nH]c2ccc(C[C@H]3COC(=O)N3)cc12,inactive
15,Cc1nnc(C(=O)NC(C)(C)c2nc(C(=O)NCc3ccc(F)cc3)c(O)c(=O)n2C)o1,inactive
16,COC(=O)Nc1nc2ccc(S(=O)c3ccccc3)cc2[nH]1 (stereo unspecified),10.5 µM (active) and 596 nM (active)
17,O=C(O)c1cccnc1,inactive
18,CCCCc1oc2ccc(NS(C)(=O)=O)cc2c1C(=O)c1ccc(OCCCN(CCCC)CCCC)cc1,2.99 µM (active) and 11.5 µM (active) and 5.9 µM (active)
